Screens as filed in PubChem.
KDM5B inhibitor = blocks human KDM5B histone demethylase activity; 220,000 compounds, 2.6% hits; KDM5B demethylase, FDH-coupled NADH fluorescence (FDH is formaldehyde dehydrogenase); Q9UGL1; Potency, µM (top dose mostly 57.7 µM), hits mostly inhibitors; active = well fitted inhibition curve with a large enough effect; note: nearly all actives have a fitted effect of over 70% in size
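KDM5BΔAP (200 nM final) in 50 mM HEPES pH 7.5, 0.01% Tween-20 was preincubated 10 min at RT with compound over a concentration range. Substrate mix (H3K4me3 12.5 µM, α-KG 25 µM, Fe²⁺, ascorbate, NAD⁺, FDH) was added, and NADH fluorescence change over 30 min gave dose-response curves.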
Large screens that a line does not name were inactive. The full list was thinned out, with hits kept by preference.

CC1CCCCC1NC(=O)CN(C)Cc1ccc(C(F)(F)F)cc1 (stereo not given)	none
COc1ccc(Cl)cc1NC(=O)CCC1CCCN(S(=O)(=O)C2CC2)C1 (stereo not given)	none
CC(C)N1C[C@H](O)C[C@H]1c1nnc2n1CCN(C(=O)c1nccc3ccccc13)CC2	none
FC(F)(F)c1ccccc1CNCc1ccccc1Cl	none
Cc1noc(-c2cccs2)c1C(=O)NCCCCc1ccccc1	KDM5B inhibitor 32µM
COc1cc2ncnc(N3CC4CCC(C3)N4CC(F)(F)F)c2cc1OC	none
Fc1ccc(CCNC(=S)c2cccs2)cc1	none
COc1ccc(C(=O)N2CCC[C@H]2c2nc(-c3ccc(OC)cc3)no2)cc1	none
COCc1nc2nc(-c3ccccc3)c(-c3ccc(OC)cc3)cc2n1C	KDM5B inhibitor 31.6µM
COc1ccc(Cl)cc1C(=O)NCc1nnc2c(-c3nc(C(C)C)no3)cccn12	none
O=C(OCc1cnc(-c2ccccc2)s1)c1ccc(S(=O)(=O)N2CCCC2)cc1	none
COC(=O)c1cc(NC(=O)c2cnn3cccnc23)cc(C)c1C	none
N#Cc1cccc(NC(=O)N2CCC[C@@H](O)[C@H](NC(=O)c3ccc(OCc4ccc(F)cc4)cc3)C2)c1	none
Cc1ccc(CNC(=O)C(C)N2CCN(c3ccc([N+](=O)[O-])c4cnccc34)CC2)cc1 (stereo not given)	none
CN(c1cc(=O)c2ccnc(-c3ccccc3Oc3ccccc3)c2o1)C1CCOCC1	none
CCOP(=O)(OCC)c1nc(Cc2ccccc2)oc1NCc1ccco1	none
CC(=O)c1ccc(C(=O)NC2CCc3ccccc32)s1 (stereo not given)	none
CNC(=O)[C@@H](Cc1ccccc1)N1CCC[C@H]1C(=O)NCc1ccccn1	KDM5B inhibitor 28.2µM
Cc1ccc(NC(=O)Cn2ccn3nc(-c4ccccc4)c(CO)c3c2=O)c(C)c1	KDM5B inhibitor 32µM
O=C(NCCc1csc2nc(-c3ccccc3F)nn12)c1ccco1	none
COc1ncc(CN2CCc3c(n(CCOc4ccccc4)n(-c4ccccc4)c3=O)C2)cn1	none
O=[N+]([O-])c1cnc(NS(=O)(=O)c2ccccc2[N+](=O)[O-])s1	none
COc1ccc2c(c1)CCc1c-2nc2ccccc2c1N1CCOCC1	none
COc1ccc(NC(=O)c2cc3c(N4CCSCC4)nc(C)cn3n2)cc1OC	KDM5B inhibitor 28.2µM
NC(=O)C1CCCN(CCC(=O)O)C1 (stereo not given)	none
CC(C)CCN1CCC2(CC1)OC(=O)N(Cc1ccc(O)cc1)C2(C)c1ccccc1 (stereo not given)	none
Cc1ccc(-c2cc3c(=O)n(CCNC(=O)Cc4ccsc4)ccn3n2)cc1C	none
CCN(CC)C(=O)CSc1nc2c(cc1C#N)CCCC2	none
COCCN1CC2(CCCN(C(=O)c3n[nH]c4ccc(C)cc34)C2)CCC1=O (stereo not given)	none
O=C(NCC1(O)CCCNCC1)c1ccc(-n2cnnc2)cc1 (stereo not given)	none
CN(C)c1ccc(-c2nnnn2[C@H]2CO[C@H]3[C@@H]2OC[C@@H]3NC(=O)CCC(=O)O)cc1	none
CCc1ccc(NC(=O)N2CCC(Oc3ncccc3C(=O)N3CCOCC3)C2)cc1 (stereo not given)	none
Cc1ccc(NC(=O)c2nc3ccccc3nc2N2CCOCC2)cc1Cl	none
Cc1ccc(NC(=O)CSC2=NC(C)(C)N=C2c2ccc(C)cc2)cc1	none
CCC1Oc2ccc(NC(=O)c3ccc([N+](=O)[O-])cc3)cc2CN(Cc2ccccc2)C1=O (stereo not given)	none
O=C(Cc1cccc(Cl)c1)N1CCC2(CC1)N(c1ccccc1)C(=O)CS2(=O)=O	none
Cn1nccc1CN1CCCC2(COc3ccccc3C(=O)N2)C1 (stereo not given)	KDM5B inhibitor 39.8µM
C#CCOc1ccccc1CN1CCN(c2ncc(F)cn2)CC1	KDM5B inhibitor 28.2µM
CC(C)NC(=O)C[C@@H]1c2nc(NC(=O)c3ccc(C(C)(C)C)cc3)sc2C[C@@H]2[C@](C)(CO)[C@H](O)CC[C@]21C	KDM5B inhibitor 32µM
CC(=O)c1c(C)[nH]c(C(=O)C(C)Oc2ccc(Cl)cc2Br)c1C (stereo not given)	none
COC(=O)c1sc(NC(=O)CN2c3ccccc3CC2C)c(C(=O)OC)c1C (stereo not given)	none
CNc1c(NC(=O)c2ccc(OC)c(Br)c2)c(=O)oc2ccccc12	none
Cc1ccc(CNC(=O)Cc2ccsc2)cc1	none
COc1ccc(Cl)cc1C(=O)NCc1nnc2ccc(-c3ccc(Cl)cc3)nn12	none
COc1cccc(-c2cc3c(=O)n(CCNC(=O)c4ccc5cc[nH]c5c4)ccn3n2)c1	KDM5B inhibitor 35.5µM
CCOc1ccccc1C(=O)N1CCN(c2cc(-c3ccc(OC)cc3)[nH]n2)CC1	none
Cc1ccccc1C(=O)NC1CCN(c2cc(-c3cccs3)[nH]n2)C1 (stereo not given)	KDM5B inhibitor 13µM
CN(Cc1ccc(F)cc1)Cc1ccc(OC(F)(F)F)cc1	none
COc1ccc(Cl)cc1NC(=O)CCC1CCCN(C(=O)c2ccnn2C)C1 (stereo not given)	none
CC1(CCCCc2ccccc2)COc2ccc(C(=O)NC3CC3)cc2N1 (stereo not given)	KDM5B inhibitor 28µM
O=C(Nc1nc2c(s1)CCC2)C1CC(=O)N(c2n[nH]c3cc(Br)ccc23)C1 (stereo not given)	none
COc1ccccc1CNC(=O)c1csc(NCc2ccccc2)n1	none
CC1(O)CCCN(c2ccc(-c3nc(CCCc4ccccc4)no3)cn2)C1 (stereo not given)	KDM5B inhibitor 22.4µM
CC(=O)Nc1cccc(-c2ccnc(-c3nnc(C)n3Cc3ccccc3)c2)c1	none
O=c1ccn(O)cc1[N+](=O)[O-]	none
O=C(NC1CCCC1)c1ccc2nnc(-c3cncc(Cl)c3)n2c1	KDM5B inhibitor 100µM
O=c1cc(-c2ccncc2)nc(-c2ccc(CN3CC[C@@H](O)C3)cc2)[nH]1	none
OCCC1CCN(c2ccc(-c3nc(CCCc4ccccc4)no3)cn2)CC1	none
COc1ccc(C(=O)NC2CCCC2)c(OC)c1	none
Cc1ccc(C(=O)NCCC2=CCCCC2)cc1C	none
CC(Nc1ccc(NS(C)(=O)=O)cc1)C(=O)Nc1ccc(Cl)cn1 (stereo not given)	none
CCOC(=O)C1=C(C)N=C2SC=C(CC(=O)N3CCOCC3)N2C1c1cccc(OC)c1OC (stereo not given)	none
CC(C)NC(=O)c1ccc2c(Cl)c3c(nc2c1)CCCC3	none
COc1ccccc1-c1noc(CCCC(=O)NCc2ccco2)n1	none
O=C1NCC(=O)N2C(c3ccccc3)c3[nH]c4ccccc4c3C[C@@H]12 (stereo not given in full)	none
Cn1ccnc1C(=O)NCC(=O)N1CCCCCCNC(=O)CC1c1ccccc1 (stereo not given)	none
O=C(Cc1c[nH]c2ccccc12)NCC1(N2CCCCC2)CCCCC1	none
O=C(CSc1ncnc2nc[nH]c12)NCCc1ccc(Cl)cc1	none
COc1ccc2nc3n(c2c1)[C@@H](CNCc1ccc2c(c1)OCO2)COC3	none
C[C@H](NC(=O)Cn1ccc2cc(OCc3ccccc3)ccc21)C(=O)O	none
CCCN1CCN(c2ncnc3sc(C(=O)Nc4ccc(OC(F)(F)F)cc4)c(C)c23)CC1	none
COc1ccc(-c2nc(C)nc3c2CN(Cc2ccc(NC(C)=O)cc2)CC3)cc1	KDM5B inhibitor 22.4µM
CC(C)CNc1ccc2c(n1)C(C)(C(=O)Nc1ccncc1)CN(Cc1ccccc1)C2 (stereo not given)	none
Cc1nc(N2CCCCC2)ncc1C(=O)NC1CCOC2(CCOCC2)C1 (stereo not given)	none
Cc1ccc(NS(=O)(=O)c2cc([N+](=O)[O-])ccc2N/N=C/c2ccc(C#N)cc2)c(C)c1	none
Cc1cc(C(=O)NC2CCCc3ccccc32)cs1 (stereo not given)	none
